High-throughput results (PubChem BioAssay)
HIV Env fusion: blocks HIV Env-driven cell-cell fusion; 1.1% of 360,000 active; inhibition, % at 12.3 µM; HeLa-JRFL Env/CEM21 cell fusion, luciferase;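 active means mean replicate inhibition score of at least 50 and every replicate individually at or above 50; inconclusive means only one of the two criteria met; inactive means mean below 50 and not all replicates reaching 50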;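 further: 0% = plate neutral controls and 100% = maraviroc near 300 nM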
NSD2 inh: NSD2 (human) methyltransferase inhibition | 0.54% of 310,000 active | NSD2 peptide methylation, AlphaScreen, 120 min | inhibition, % at 12.5 µM | O96028; in the data active means inhibition above about 50%
AF4-AF9 inh: MLL-AF4/AF9 protein interaction inhibition. AlphaScreen, biotin-AF4 peptide binding to FLAG-AF9. AID 651704. 0.47% of 350,000 active. P42568. inhibition, % at 10 µM;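 active means every replicate reaching a set inhibition limit, whatever the replicate mean, cut at about 25% in these data; inconclusive means mean inhibition reaches that limit but some replicates miss it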;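 further: 0% = plate neutral control median and 100% = total signal loss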
PGC1a acetyl inh: modulators of PGC1a acetylation; U2OS PGC1a acetylation, AlphaScreen anti-acetyl-lysine; with virally co-expressed GCN5 acetyltransferase; inhibition, % at 15.6 µM; 0.17% of 350,000 active; AID 651687;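 active means every replicate shows inhibition of at least 40%; inconclusive means mean inhibition at least 40% but some replicate below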;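 further: 0% = neutral control wells and 100% = positive control wells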
INS-1E GSIS act: primary screen for activators of insulin secretion dependent on glucose, INS-1E cells, GLuc reporter luminescence; INS-1E GLuc reporter insulin secretion, 2-3 h; activation, % at 16.6 µM; 0.61% of 370,000 active; AID 743287;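 active means lowest replicate activation of at least 40%, so every replicate reaches that level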;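 further: 0% = median of neutral control wells and 100% = median of IBMX positive control wells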
* = called active by the depositor; ? = inconclusive; / = no result given; [ ] = another dose, or the depositor's remark. This is a sample that favours compounds with a hit; in the whole collection about 2.1% have one here.

SMILES | HIV Env fusion | NSD2 inh | AF4-AF9 inh | PGC1a acetyl inh | INS-1E GSIS act
CCOc1ccc(Cl)cc1/C=N/NC(=O)c1ccccc1 | 7 | -2 | -8 | / | 12
O=C([C@@H]1[C@@H](CO)[C@@H]2Cn3c(ccc(-c4cccnc4)c3=O)[C@@H]2N1CC1CC1)N1CCCCC1 | / | / | -32 | -9 | -8
CCN(CC)c1ccc(N)cc1 | / | / | / | -25 | /
O=C(NC1=NCCS1)C1COc2ccccc2O1 (centres undefined) | 98* | / | / | 11 | /
COc1ccc(C(C(=O)NC(C)(C)C)N(Cc2ccccc2)C(=O)CCC(=O)Nc2cc(C)on2)cc1 (centres undefined) | 0 | 0 | 2 | / | -17
COc1ccc(-c2csc(N(CC3CCCO3)C(=O)c3ccc(C)cc3)n2)cc1 (centres undefined) | 49* | -1 | / | 5 | /
CC(OC(=O)C1COc2ccccc2O1)C(=O)c1ccccc1 (centres undefined) | -5 | -2 | -6 | 8 | 48*
Cc1cc(Br)ccc1Nc1nc(N)nc(N)c1N=O | 56* | 0 | 8 | -3 | /
Oc1c(C(Nc2ccccn2)c2cccnc2)cc(Cl)c2cccnc12 (centres undefined) | 11 | 0 | 43* | / | 26
C[C@H]1CN([C@@H](C)CO)C(=O)Cc2cc(NS(C)(=O)=O)ccc2O[C@H]1CN(C)S(=O)(=O)c1cccs1 | 28[16.7 µM] | / | 1 | -4 | 3
COc1nc(-c2ccccc2)ccc1-c1noc(-c2cccnc2)n1 | -29 | -1 | / | -17 | 71*
CO[C@H]1CN(C)C(=O)c2cc(NC(=O)C3CC3)ccc2OC[C@@H](C)N(Cc2cc(F)ccc2F)C[C@@H]1C | / | / | 43* | -2 | -10
CCC1CCCCN1C(=O)COC(=O)CSc1ccc(C(N)=O)cc1[N+](=O)[O-] (centres undefined) | -8 | 3 | -2 | 20 | 29
Cc1ccc(S(=O)(=O)N(C)C[C@@H]2OCCCC[C@H](C)Oc3ccc(NC(=O)NC4CCCCC4)cc3C(=O)N([C@@H](C)CO)C[C@H]2C)cc1 | -4[16.7 µM] | / | 26* | -11 | -10
CCOC(=O)c1c(-c2ccccc2)oc2cc(CN(C)C)c(O)c(CN(C)C)c12 | / | 12 | 36* | 16 | -15
NS(=O)(=O)c1ccc(NC(=O)COC(=O)c2cn(-c3ccccc3)nc2-c2ccc(F)cc2)cc1 | -7 | -2 | / | / | 65*
COCC(=O)N1[C@H](CO)[C@@H](c2ccccc2-c2cccc(OC)c2)[C@@H]1C#N | / | / | 0 | -4 | -3
O=C(NC(c1ccc(F)cc1)c1ccc2ccccc2n1)C1CCN(CCOc2ccc(Cl)cc2)CC1 (centres undefined) | 77* | 2 | 8 | 4 | -36
COc1nc(-c2ccc(C)cc2)ccc1-c1noc(-c2cccnc2)n1 | -116 | -3 | / | 7 | /
OCCN(Cc1ccccc1)Cc1ccccc1O | -7 | 0 | 0 | -4 | 11
CCOc1ccc(NC(=O)c2ccccc2NC(=O)CN2CCCCCC2)cc1 | 0 | -2 | 0 | 1 | -2
CCOC(=O)C1C(C(C)=O)=C(c2ccccc2)c2ccccc2N1S(=O)(=O)C(F)(F)F (centres undefined) | -4 | / | 6 | -2 | -1
COc1ccc(C(=O)NCCN2CCOCC2)c(OC)c1OC | 1 | -4 | -2 | -7 | -3
COC(=O)c1cnn2c(C(F)(F)F)cc(-c3ccccc3)nc12 | / | / | / | -3 | /
CSc1ccccc1NC(=O)Cn1c([N+](=O)[O-])cnc1C | 1 | -1 | 42* | / | 38
SMILES | HIV Env fusion | NSD2 inh | AF4-AF9 inh | PGC1a acetyl inh | INS-1E GSIS act
CCOc1cc(C2C3=C(CC(C)(C)CC3=O)OC3=C2C(=O)CC(C)(C)C3)cc([N+](=O)[O-])c1O | 31 | 12 | 0 | -6 | 16
Fc1ccc(Nc2cccc3nccnc23)cc1 | -1 | 10 | / | 12 | 48
CCc1cc2c(SCC(=O)C(C#N)=C3N(C)c4ccccc4N3C)ncnc2s1 | / | 5 | / | 4 | -5
CCCCN(Cc1cc2ccccc2[nH]c1=O)S(=O)(=O)c1ccc(C)cc1 | -12 | / | -1 | -15 | -33
O=C(COc1ccccc1)N1CCN=C1SCc1ccccc1F | 12 | -5 | -1 | -10 | -28
Cc1ccc(S(=O)c2ccc([N+](=O)[O-])c3nonc23)cc1 (centres undefined) | -15 | 66* | 2 | -5 | -37
Cc1nnn(-c2nonc2N)c1C(=O)N/N=C/c1ccccc1O | -28 | -3 | / | / | 1
